High-throughput results (PubChem)
RE007 growth inh – less growth of the S. pombe RE007 Vpr strain | AID 651644 | S. pombe RE007 Vpr strain, BacTiter-Glo ATP luminescence, 24 h | actives 0.21% (n = 360,000) | Potency, µM (highest dose often 92.2 µM), usual class: inhibitors; active = well fitted falling curve with a large enough effect; inconclusive = small, poorly fitted or top-dose-only effect; inactive = no such curve, though single readings can be large or run the other way; also: nearly all actives have a fitted effect of over 50% in size
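Fission yeast RE007 carrying one integrated HIV-1 vpr copy, seeded at OD 0.01 in PMG+AL medium with 23 nL pinned compound. Grown 24 h at 30 degrees; viability read by BacTiter-Glo luminescence after 5 min.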
LmPK inhibitor – LmPK (Leishmania mexicana) enzyme inhibition | Potency, µM (doses to about 57.5 µM), usual class: inhibitors | Q27686 | purified LmPK, Kinase-Glo ATP luminescence, 1 h | actives 0.37% (n = 290,000)
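Purified LmPK (0.1 nM) converted ADP (0.1 mM) to ATP with PEP (0.5 mM) in imidazole buffer pH 7.2 with KCl and MgCl2, 1 h at room temperature. ATP was read by Kinase-Glo luminescence; data normalized to uninhibited and no-enzyme controls.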
Shiga toxin inh – blocks Shiga toxin action in Vero cells. Vero cells, Shiga toxin protein synthesis inhibition reporter. inhibition, % at 38.7 µM. actives 9.2% (n = 290,000). AID 2315; in the data active = inhibition mostly above about 28%, no sharp cut-off; inactive = mostly below about 43%
TbPYK inhibitor – inhibitors of Trypanosoma brucei pyruvate kinase; Q57TT1; TbPYK enzyme, Kinase-Glo Plus ATP luminescence, 45 min; Potency, µM (titrated, usually from 76.8 µM), most hits filed as inhibitors; actives 0.12% (n = 410,000); AID 624173; also: nearly all actives have a fitted effect of over 50% in size
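Luminescence from Kinase-Glo Plus, added after a 45-minute room-temperature reaction, served as the end-point read-out. The enzyme and substrate were preincubated with compound before ADP (130 uM final) initiated turnover. Concentration-effect curves came from normalized qHTS data.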
CHX counter – affects cycloheximide protein synthesis inhibition readout, counter-screen | cell reporter, cycloheximide protein synthesis inhibition counterscreen | max response, % | actives 12% (n = 300,000) | AID 2314; in the data active = max response mostly above about 13%, no sharp cut-off; inactive = mostly below about 14%; also: read at 38.3 µM for the half of the compounds with a filed dose
FBPA Giardia inh – Giardia lamblia aldolase inhibition; purified Giardia FBPA; Potency, µM (series often up to 59.6 µM), most hits filed as inhibitors; actives 0.71% (n = 290,000); AID 2451; A8B2U2; also: nearly all actives have a fitted effect of over 55% in size
Target sequence (A8B2U2 whole entry, looked up): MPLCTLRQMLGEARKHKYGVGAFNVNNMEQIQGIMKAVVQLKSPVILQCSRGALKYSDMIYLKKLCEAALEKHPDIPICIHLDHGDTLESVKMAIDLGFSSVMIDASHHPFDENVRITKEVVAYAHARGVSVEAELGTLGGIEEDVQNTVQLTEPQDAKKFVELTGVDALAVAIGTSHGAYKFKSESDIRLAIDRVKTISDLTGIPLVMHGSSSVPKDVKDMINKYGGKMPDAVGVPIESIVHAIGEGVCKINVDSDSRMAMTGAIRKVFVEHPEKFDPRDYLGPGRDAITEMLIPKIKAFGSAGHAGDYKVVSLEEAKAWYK
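40 nM FBPA preincubated 10 min at RT with compound (up to 57.5 uM final), then substrate plus GAPDH/TPI/NAD/arsenate coupling and diaphorase/resazurin added. Fluorescence read after 20 min at RT, 525/598 nm.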
Of the large screens only hits and unclear results are named; the others gave an inactive call. Shown is part of a subset that was picked to be rich in hits. Unless noted, calls follow the shape of the dose curve; as a rule, active = well fitted curve in the direction sought with a large enough effect; inconclusive = small, poorly fitted or top-dose-only effect, or another doubt; inactive = no such curve, though single readings can be large; an effect the other way counts as inactive or inconclusive.

NCCCCC(NC(=O)C1CCCN1C(=O)C1CSSCC(N)C(=O)NC(Cc2ccccc2)C(=O)NC(Cc2ccccc2)C(=O)NC(CCC(N)=O)C(=O)NC(CC(N)=O)C(=O)N1)C(=O)NCC(N)=O (stereo not drawn)	none (no result: RE007 growth inh, LmPK inhibitor, Shiga toxin inh, CHX counter, FBPA Giardia inh)
COc1ccc(-c2cc3nc(C)c(CCC(=O)Nc4ccc(F)cc4F)c(C)n3n2)c(OC)c1	none (no result: RE007 growth inh, LmPK inhibitor, Shiga toxin inh, CHX counter, FBPA Giardia inh)
C/C(=N\NC(=O)c1cccc2ccccc12)c1cccs1	Shiga toxin inh 70, CHX counter 29, FBPA Giardia inh inconclusive
COC(=O)C1=C(Nc2ccc(C)cc2)C=C(C)C(C(=O)OC)C1c1ccc(OC)cc1 (stereo not drawn)	none
CC(=O)c1sc(NC(=O)c2cccc(C)c2)nc1C	LmPK inhibitor inconclusive, Shiga toxin inh 68, CHX counter 43
C/C(=N\NC(=O)c1ccc2ccccc2c1)c1cccs1	Shiga toxin inh 94, CHX counter 45 (no result: FBPA Giardia inh)
CCOc1ccc(NC(=O)CN(C)C(=O)c2cc3c(s2)CCC(C)C3)cc1OCC (stereo not drawn)	none (no result: LmPK inhibitor, Shiga toxin inh, CHX counter, FBPA Giardia inh)
COc1ccc(S(=O)(=O)N2CCc3ccccc32)cc1C(=O)NCCc1ccccn1	none
CC(C)(C)CC(=O)Nc1ccc(Nc2ccccc2)cc1	Shiga toxin inh 47, CHX counter 23
Cc1ccccc1NC(=O)C(C)n1c2ccccc2c2nc(=O)cc(C)n21 (stereo not drawn)	none
Oc1ccc(Nc2nc(-c3ccc4ccccc4c3)cs2)cc1	Shiga toxin inh 121, CHX counter 49 (no result: RE007 growth inh, TbPYK inhibitor)
O=C(NCCN1C(=O)C2C3C=CC(C3)C2C1=O)Nc1ccc(Br)cc1 (stereo not drawn)	Shiga toxin inh 65, CHX counter 83
COC(=O)c1ccc(N2C(=O)CC(N(C)Cc3ccccc3)C2=O)cc1 (stereo not drawn)	RE007 growth inh 6.3µM
CC(C)OC(=O)c1cccc2c1C(=O)c1ccccc1-2	Shiga toxin inh 74, CHX counter 38
Cc1cc(CN(C)C(=O)CCc2nnc(Cc3cccc(C(F)(F)F)c3)o2)on1	Shiga toxin inh 58, CHX counter 33
CC(C)c1ccc(NC(=O)CN2CCN(c3ccccn3)CC2)cc1	none
CCOC(=O)c1ccc(NCc2nc3ccccc3n2C)cc1	RE007 growth inh inconclusive, LmPK inhibitor inconclusive, CHX counter 32
CCOc1ccc(CCNC(=O)c2cc3c(-c4ccccc4F)nn(C)c3s2)cc1OCC	none (no result: RE007 growth inh, LmPK inhibitor, Shiga toxin inh, CHX counter, FBPA Giardia inh)
COCCNC(=O)C(=O)Nc1c2c(nn1-c1ccccc1)CS(=O)(=O)C2	none (no result: RE007 growth inh, LmPK inhibitor, Shiga toxin inh, CHX counter, FBPA Giardia inh)
CCN(CC)c1ccc2nc3ccc(N)cc3[n+](-c3ccccc3)c2c1	RE007 growth inh 22µM, TbPYK inhibitor inconclusive (no result: LmPK inhibitor, Shiga toxin inh, CHX counter, FBPA Giardia inh)
O=C(CN1CCCCC1)N/N=C/c1ccc(Cl)cc1	Shiga toxin inh 45, CHX counter 14
Clc1ccsc1-c1csc(-c2cccnc2)n1	CHX counter 33.2
CN(C)/C=N/C(=S)Nc1ccccc1F	CHX counter 28
CCOC1=C2CN(S(=O)(=O)c3ccc(C)cc3)[C@H](c3ccccc3)C[C@@H]2N(S(=O)(=O)c2ccc(Br)cc2)[C@H](c2ccccc2)C1	none (no result: LmPK inhibitor, Shiga toxin inh, CHX counter, FBPA Giardia inh)
Cc1cc(NC(=O)C2CC=CCC2C(=O)O)ccc1NC(=O)c1ccccc1 (stereo not drawn)	Shiga toxin inh 25 (no result: FBPA Giardia inh)
C[C@@]12CC[C@@H]3c4ccc(O)cc4CC[C@H]3[C@H]1C[C@@H](O)[C@H]2O	none (no result: RE007 growth inh, LmPK inhibitor, Shiga toxin inh, TbPYK inhibitor, CHX counter)
COc1cccc(Cn2c(=O)c(C)nc3cnc(N(C)C)nc32)c1	none (no result: RE007 growth inh, LmPK inhibitor, Shiga toxin inh, TbPYK inhibitor, CHX counter)
CCCn1nnc(NC(=O)c2ccc3c(c2)OCO3)n1	Shiga toxin inh 89, CHX counter 54
O=C(COc1ccc(F)cc1)Nc1nc2c(s1)CCCC2	CHX counter 38
CC1CC(C)CN(C(=O)c2ccc(S(=O)(=O)N3CCCC3)cc2)C1 (stereo not drawn)	none
Cc1c(C)c2c(c(C)c1OC(=O)c1cccnc1)CC[C@@](C)(CCC[C@H](C)CCC[C@H](C)CCCC(C)C)O2	none (no result: RE007 growth inh, LmPK inhibitor)
COc1cccc(C(=O)NN2C(=S)N(c3ccccc3)C(=O)C2CC(N)=O)c1 (stereo not drawn)	Shiga toxin inh 50, CHX counter 43
C/C(=N\O)c1cccc(Br)c1	none
CCCNc1nc(C)nc2c1cnn2CCc1ccccc1	CHX counter 19
Cc1ccc(NC(=O)[C@@H]2O[C@H](CO)[C@H](O)[C@H](O)[C@H]2O)cc1C(F)(F)F	none (no result: LmPK inhibitor, Shiga toxin inh, CHX counter, FBPA Giardia inh)
Cc1cc(C(=O)COc2ccc(-c3nnco3)cc2)c(C)n1Cc1ccccc1	CHX counter 17
Cc1ccc(C)c(N2CCN(C(=O)CN3C(=O)COc4ccc(S(=O)(=O)N5CCCC5)cc43)CC2)c1	none (no result: RE007 growth inh, LmPK inhibitor, Shiga toxin inh, CHX counter, FBPA Giardia inh)
COC(=O)Cc1ccc(NC(=O)c2ccc(Br)o2)cc1	LmPK inhibitor inconclusive, Shiga toxin inh 70.7, CHX counter 34.6
COc1cccc(CNCc2cccnc2)c1OCc1ccccc1	none
COc1ccc(CCNC(=O)CCCn2c(=O)c3ccccc3n(Cc3c(C)cc(C)cc3C)c2=O)cc1OC	none (no result: RE007 growth inh, LmPK inhibitor, Shiga toxin inh, CHX counter, FBPA Giardia inh)
CC(=O)N1N=C(c2cccc(Cl)c2)OC1c1cccc([N+](=O)[O-])c1 (stereo not drawn)	none
Clc1cc(Br)ccc1OCCN1CCOCC1	CHX counter 31
O=c1c2ccccc2nc(-c2ccccc2)n1Cc1ccccc1	Shiga toxin inh 83
COc1ccc(C(=O)CC(C(=O)O)c2ccc(OC)c(OC)c2)cc1OC (stereo not drawn)	none (no result: LmPK inhibitor, Shiga toxin inh, CHX counter, FBPA Giardia inh)
Cc1cc(NC(=O)Nc2ccccc2Cl)no1	Shiga toxin inh 64, CHX counter 27
